PubChem BioAssay

Assay: compound effects on lung adenocarcinoma cell viability – A549, calcein-AM fluorescence, 48 h, basal, profiling panel (AID 1162)
Details: higher = more signal
Note: test concentration not given here.

Compared with `Cc1ccc(F)cc1S(=O)(=O)N[C@@H]1CCN(Cc2ccc(CC(C)C)cc2)C1`, `CCCNC(=O)[C@@H]1c2ccccc2C(=O)N(c2ccc(C)cn2)[C@H]1c1ccc(CO)cc1` is higher in z-score: -0.815 for the first, -0.293 for the second.

Compared with `O=C1[C@H]2[C@H]3[C@H](O)[C@H](O)CC(=NOC[C@@H](O)COCc4ccco4)[C@@H]3CC[C@H]2C(=O)N1c1ccc(F)cc1F`, `CC[C@@H](c1ccccc1)n1c(=O)n2n(c1=O)[C@H]1[C@H](O)[C@@H]3O[C@@H]3C(=NOCC=C(C)CCC=C(C)C)[C@H]1CC2` is lower in z-score: -0.2 for the first, -0.821 for the second.

Going from `CC(C)[C@@H](OCc1ccccc1)[C@H](C)C=NO[C@H](C)c1cn([C@H](CO)Cc2ccccc2)nn1` to `COCCCNC(=O)[C@]1(Cc2ccccc2)N=C(c2ccc(OCCCO)cc2)O[C@@H]1c1ccccc1`, the z-score rises from -0.22 to -0.2.

`Cc1cc2c(c(=O)o1)[C@H](O)[C@H]1O[C@H]1C2=O` showed a z-score of -0.728.

Assay: compound effects on differentiated 3T3-L1 adipocyte viability – cell-based, 3T3-L1 adipocytes, calcein-AM fluorescence, 48 h, basal, profiling panel (AID 1163)
Details: 3T3-L1 adipocytes viability, higher = more signal

First: COCCOC(=O)N1C(=O)[C@@]2(c3cc(C#CC4(O)CCCCCC4)ccc31)[C@H](C(=O)N1CCN(c3ncccn3)CC1)[C@H]1C(=O)O[C@H](c3ccccc3)[C@H](c3ccccc3)N1[C@@H]2c1ccc(OCCO)cc1
Second: C=CCOC(=O)[C@H]1[C@@H]2C(=O)O[C@@H](c3ccccc3)[C@@H](c3ccccc3)N2[C@@H](c2ccc(OCCOC(=O)[C@H]3C[C@H]4C(=O)N[C@@H](Cc5ccccc5)C(=O)N4[C@H]3c3ccc(O)cc3)cc2)[C@]12C(=O)Nc1ccccc12
The z-score of the first is higher: 1.48 for the first, 0.689 for the second.

Compared with `CS(=O)(=O)CCOC(=O)C1=CC(CCCO)=CC(c2cccs2)N(Cc2cccc(OC(F)(F)F)c2)C=C1C(=O)OCCS(C)(=O)=O` (stereo not drawn), `CN(C)CCCNC(=O)[C@@H]1c2ccccc2C(=O)N(Cc2cc(F)cc(C(F)(F)F)c2)[C@H]1c1ccc(CO)cc1` is lower in z-score: 0.783 for the first, 0.239 for the second.

Going from `N#Cc1ccc(NN2C(C(O)c3cc(C(F)(F)F)cc(C(F)(F)F)c3)C=CC3C(=O)N(c4ccccc4)C(=O)C32)cc1` (stereo not drawn) to `O=C1NC(=O)C2C1C=CC(C(O)Cc1ccccc1)N2Nc1ccccn1` (stereo not drawn), the z-score falls from -0.461 to -0.949.

Going from `COC(=O)C1(C)C=C2C(=C(c3ccccc3)C(=O)C2C)CN1` (stereo not drawn) to `CCCNC(=O)[C@@H]1c2ccccc2C(=O)N(c2ccc(C)cn2)[C@H]1c1ccc(CO)cc1`, the z-score falls from -0.492 to -0.857.

Compared with `COC(=O)CC=C[C@H](C)[C@@H](OCc1ccccc1Br)C(C)C`, `CC(=O)OC[C@H]1O[C@H](CCON=C[C@@H](C)[C@H](OCc2ccccc2)C(C)C)C=C[C@@H]1OC(C)=O` is lower in z-score: 0.0901 for the first, -0.52 for the second.

First: CC(CCN1CCCCc2nc(C)c(C)cc21)=NOC(C)CN1CCCCc2nc(C)c(C)cc21 (stereo not drawn)
Second: COC(=O)[C@@]1(Cc2ccc(OC)cc2)[C@H]2c3cc(C(=O)N4CCCC4)n(Cc4cc(F)c(F)c(F)c4)c3C[C@H]2CN1C(=O)c1ccccc1
The z-score of the first is higher: -0.0335 for the first, -0.0755 for the second.

Going from `CCN1C(=O)[C@H]2[C@H]3[C@H](O)[C@H](O)CC(=NOCc4ccccc4)[C@@H]3CC[C@H]2C1=O` to `CC(C)CON=C1C[C@@H](O)[C@@H](O)[C@@H]2[C@@H]3C(=O)N(Cc4ccccc4)C(=O)[C@@H]3CC[C@@H]12`, the z-score falls from 0.817 to 0.449.

First: CC(=O)OC[C@H]1O[C@H](CCON=C(C)CCN2CCc3nc(-c4ccccc4)c(-c4ccccc4)cc3C2)C=C[C@@H]1OC(C)=O
Second: CC(CCC(=O)OC[C@H]1O[C@H](C#Cc2ccccc2)C=C[C@@H]1Oc1ccc(C)cc1)=NO[C@@H](C)c1cn([C@H](CO)Cc2ccccc2)nn1
The z-score of the first is lower: 0.235 for the first, 0.725 for the second.

First: CC(CCC(=O)OC[C@H]1O[C@H](C#Cc2ccccc2)C=C[C@@H]1Oc1ccc(C)cc1)=NOC[C@@H](O)[C@H]1O[C@@H]2OC(C)(C)O[C@@H]2[C@H]1O
Second: CCOC(=O)[C@H](CC(C)C)NC(=O)CCC1CC(OC(=O)NCc2cccc3ccccc23)CC2(CCCC(COC(=O)NCCc3ccccc3OC)O2)O1 (stereo partly drawn)
The z-score of the first is higher: -0.0958 for the first, -0.187 for the second.

First: CC(C)N1CC=CC23O[C@@H]4C=CCCOC(=O)C4[C@H]2C(=O)N(CCCCCCO)[C@@H]3C1=O (stereo partly drawn)
Second: CCCCCN1CC=CC23O[C@@H]4C=CCOC(=O)[C@@H]4[C@H]2C(=O)N(C(CO)C(C)C)[C@@H]3C1=O (stereo partly drawn)
The z-score of the first is lower: -0.505 for the first, -0.372 for the second.

Going from `O=C1[C@H]2[C@H]3[C@H](O)[C@H](O)CC(=NOC[C@@H](O)COCc4ccco4)[C@H]3CC[C@H]2C(=O)N1C1CCCCC1` to `O=C1[C@H]2[C@H]3[C@H](O)[C@H](O)CC(=NOC[C@@H](O)COCc4ccco4)[C@@H]3CC[C@H]2C(=O)N1c1ccc(F)cc1F`, the z-score falls from 0.979 to 0.165.

First: CO[C@@H]1COC(=O)CCC[C@@H](C)[C@H](OC)COC(=O)CCC[C@H]1C
Second: CC(C)NC(=O)[C@@]1(c2ccc([N+](=O)[O-])cc2)CC(=O)N(CC23CC4CC(CC(C4)C2)C3)[C@@H]1c1ccc(CO)cc1I
The z-score of the first is lower: -0.465 for the first, 0.58 for the second.

Going from `CC(C)(C)OC(=O)CC[C@]1(C(=O)NCc2ccccc2)N=C(c2ccc(OCCCO)cc2)O[C@H]1c1ccccc1` to `COCCCNC(=O)[C@]1(Cc2ccccc2)N=C(c2ccc(OCCCO)cc2)O[C@@H]1c1ccccc1`, the z-score falls from 0.587 to 0.346.

First: CC(C)(C)OC(=O)CC[C@]1(C(N)=O)COC(c2ccc(OCCCO)cc2)=N1
Second: C=C(CCCC)C(=O)CC[C@@H](OC(C)=O)c1cccc(OCCO)c1
The z-score of the first is higher: 0.0132 for the first, -1.33 for the second.

First: O=C1[C@H]2[C@H]3[C@H](O)[C@H](O)CC(=NOCc4ccccc4)[C@H]3CC[C@H]2C(=O)N1c1ccc(F)cc1F
Second: CC[C@@H](c1ccccc1)n1c(=O)n2n(c1=O)[C@H]1[C@H](O)[C@@H]3O[C@@H]3C(=NOCC=C(C)CCC=C(C)C)[C@H]1CC2
The z-score of the first is lower: 0.118 for the first, 0.722 for the second.

Going from `COC(=O)C1=C(C)[C@@H](O)[C@@H](C)[C@H](c2c(OC)c(OC)c(C)c(OC)c2OC)O1` to `Cc1cc2c(c(=O)o1)[C@H](O)[C@H]1O[C@H]1C2=O`, the z-score rises from -0.63 to 0.287.

First: COC(=O)[C@H](C)NC(=O)CCC1CC(OC(=O)NCCc2ccc(F)cc2)CC2(CCCC(COC(=O)NCCc3ccc(Cl)cc3)O2)O1 (stereo partly drawn)
Second: CCOC(=O)[C@H](CC(C)C)NC(=O)CCC1CC(OC(=O)NCc2cccc3ccccc23)CC2(CCCC(COC(=O)NCCN3CCOCC3)O2)O1 (stereo partly drawn)
The z-score of the first is lower: -0.154 for the first, 0.0174 for the second.

Going from `Cc1ccc(F)cc1S(=O)(=O)N[C@@H]1CCN(Cc2ccc(CC(C)C)cc2)C1` to `CC(C)[C@@H](OCc1ccccc1)[C@H](C)C=NO[C@H](C)c1cn([C@H](CO)Cc2ccccc2)nn1`, the z-score rises from -0.537 to 0.315.
